# Assay outcomes as filed in PubChem BioAssay.
# IL1B secr inh: inflammasome signaling inhibition, IL-1 beta readout. THP-1 LPS/ATP IL-1B secretion, AlphaLISA, 16 h; stronger effect = lower value. 4.7% of 360,000 active. AID 743279. activity change, % at 57.5 µM; in the data active = activity change below about -50%; inconclusive = mostly about -30% to -49%
#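 THP-1 cells pretreated 1 hr with compounds (up to 57.5 uM final), then stimulated with LPS (250 ng/mL final) plus ATP (1.25 mM final); secreted IL-1B measured by AlphaLISA after 16 hr, decreased signal indicating inhibition.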
# HT1080-NT tox: kills 2HG-producing HT-1080-NT fibrosarcoma cells. Potency, µM (top dose mostly 46.1 µM), for inactives: top-dose activity, negative = less viability, most hits filed as cytotoxic. 1.6% of 360,000 active. AID 686970. HT-1080-NT fibrosarcoma viability, CellTiter-Glo ATP luminescence, 48 h;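 also: NT is the 2HG producing partner of a matched IDH1 knockdown line; potency is read from the fitted curve at half-maximal effect; 0% = DMSO-treated cells and -100% = media-only wells without cells; nearly all actives have a fitted effect of over 55% in size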
#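 Compounds were tested in concentration-response format on HT-1080-NT cells for 48 hours at 37 degrees C. Cell viability came from CellTiter-Glo luminescence; curves were classified by r2, response magnitude and activity.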
# 12-LOX inh: inhibitors of human 12S-lipoxygenase ALOX12; P18054; purified 12hLO, xylenol orange hydroperoxide absorbance; Potency, µM (top dose mostly 108 µM), without a hit: at the top dose activity change, negative = inhibition, hits mostly inhibitors; 1.1% of 580,000 active; also: potency is read from the fitted curve at half-maximal effect
#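 Hydroperoxide product was detected by ferrous iron/xylenol orange as the 573 to 405 nm absorbance ratio. Arachidonic acid at 40 uM (final) was turned over for 30 min at room temperature by 150 nM human 12hLO, pH 7.0 Hepes buffer, after 15 min compound preincubation.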
# TDP1 cell noCPT: qHTS for Inhibitors of human tyrosyl-DNA phosphodiesterase 1 (TDP1): qHTS in cells in absence of CPT; DT40 Tdp1-/- hTDP1 cells, no CPT, ATP luminescence, 48 h; Potency, µM (series often up to 46.2 µM), for the others: top-dose activity change, negative = growth inhibition, most hits filed as inhibitors; 15% of 420,000 active; also: potency is read from the fitted curve at half-maximal effect; nearly all actives have a fitted effect of over 55% in size
#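 Chicken DT40 Tdp1-/- cells stably complemented with human TDP1 were seeded at 400 cells/well with DMSO in place of 20 nM camptothecin. After compound pinning, cells grew at least 48 hr at 37 °C; viability read by CellTiter-Glo luminescence.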
# TDP1 cell CPT: DT40-hTDP1 cell growth loss with CPT; AID 686979; 12% of 420,000 active; Potency, µM (doses to about 46.2 µM), inactives show at the highest dose activity change, negative = growth inhibition, hits mostly inhibitors; chicken DT40 Tdp1-/-;hTDP1 cells + 20 nM CPT, ATP luminescence, 48 h; also: potency is read from the fitted curve at half-maximal effect; nearly all actives have a fitted effect of over 55% in size
#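 Chicken DT40 Tdp1-/- cells stably complemented with human TDP1 were seeded at 400 cells/well in medium containing 20 nM camptothecin, exposed to pin-transferred compounds, and grown at 37 °C for at least 48 hr. Viability was read as ATP luminescence.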
# HT1080 IDH1KD tx: HT-1080 IDH1 knockdown cell toxicity (counter line); HT-1080 IDH1 knockdown viability, ATP luminescence, 48 h; Potency, µM (highest dose often 46.1 µM), without a hit: at the highest dose activity, negative = toxicity, hits mostly cytotoxic; 2% of 360,000 active;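 also: potency is read from the fitted curve at half-maximal effect; 0% = DMSO wells and -100% = cell-free medium wells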
#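 Cytotoxicity counter-line: IDH1KD HT-1080, 48 h, CellTiter-Glo. Curves classed by r2, magnitude and activity.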
# Numbers without * were called inactive; ? = inconclusive; nt = not tested or not shown; [ ] = another dose, or the depositor's remark. The sample as a whole holds a higher share of hits than the screen did. Unless noted, calls follow the shape of the dose curve; as a rule, active = well fitted curve in the direction sought with a large enough effect; inconclusive = small, poorly fitted or top-dose-only effect, or another doubt; inactive = no such curve, though single readings can be large; an effect the other way counts as inactive or inconclusive. Unless noted, % is scaled to controls: 0 for no effect and ±100 for the full control effect.
SMILES,IL1B secr inh,HT1080-NT tox,12-LOX inh,TDP1 cell noCPT,TDP1 cell CPT,HT1080 IDH1KD tx
COCC1CN(C2CCC2)CC12CCN(C(=O)c1nccn1C)CC2 (stereo unspecified),nt,nt,44%,nt,nt,nt
CCOCc1nc(C2CCCN(C(=O)c3ccc(OC)cc3OC)C2)no1 (stereo unspecified),nt,nt,30%,nt,nt,nt
O=C(CCc1nc2cccnc2n1Cc1ccccc1)NCCc1ccc(Cl)cc1,-4,-21%,-6%,21µM*,?,-11%
CC(=O)N1c2ccc(S(=O)(=O)NCC3CCC(C(=O)Nc4ccc(C)cn4)CC3)cc2CC1C (stereo unspecified),?,?,-10%,?,?,-18%
CC1CCN(Cc2c(C(=O)N/N=C/c3cccc(Cl)c3)nnn2-c2nonc2N)CC1,20,4%,-9%,?,?,-8%
Cc1nc(C)c(-c2csc(Nc3ccc(Cl)cn3)n2)s1,22,-22%,-16%,?,18µM*,-25%
CCOc1ccc2oc(-c3ccccc3)c(C(=O)N3CCN(C)CC3)c2c1,-11,-9%,-18%,?,23µM*,-7%
CNS(=O)(=O)c1ccc(NCCc2ccc(S(N)(=O)=O)s2)c([N+](=O)[O-])c1,nt,nt,18µM*,nt,nt,nt
COc1ccccc1NC(=O)C1=C(C)Nc2nc(SCc3ccccc3F)nn2C1c1cccs1 (stereo unspecified),nt,nt,-14%,9.2µM*,8.2µM*,nt
COc1c(CNCC(O)COc2ccccc2)c(C(C)C)nn1C (stereo unspecified),nt,nt,0%,nt,nt,nt
O=C(CNS(=O)(=O)c1ccccc1)OCC(=O)c1ccc([N+](=O)[O-])cc1,0,-4%,-14%,?,21µM*,-4%
COCCc1nncn1C1CCN(S(=O)(=O)c2ccc(F)c(F)c2)CC1,nt,nt,45%,nt,nt,nt
Cc1ccc(C(C)(C)C)cc1S(=O)(=O)N1CC(=O)Nc2ccccc21,-100*,?,?,?,-5%,-11%
COc1cc(CNC(=O)c2ccc3c(c2)N(C(=O)c2ccc(F)cc2)CC3)cc(OC)c1,nt,nt,15%,nt,nt,nt
COc1ccc(OC)c(CN2CCCC(COc3ccccc3C(=O)N3CCCC3)C2)c1 (stereo unspecified),nt,nt,49%,nt,nt,nt
COc1cc(OC)cc(C(=O)Nc2cccc(-c3nnc4n3CCCC4)c2)c1,nt,nt,13%,nt,nt,nt
CCCCCCCN(C(=O)CCl)c1cccc(C)c1,-105*,-18%,-24%,23µM*,?,?
O=C1c2ccccc2NC(c2cnn(-c3ccccc3)n2)N1c1ccc2c(c1)OCO2 (stereo unspecified),nt,nt,7%,nt,nt,nt
CCOC(=O)C1CCN(C(=O)CCCNC(=O)Cn2cnc3sc(C)c(C)c3c2=O)CC1,-68*,8%,-11%,0%,4%,3%
Cc1ccc(S(=O)(=O)CCC(=O)Nc2cc(C)on2)cc1,12,5%,-3%,-9%,-7%,9%
C=C(C)CSc1nc2c(c(=O)[nH]c(=O)n2C)n1CCC(C)C,50,0%,-5%,16µM*,15µM*,-4%
O=c1cc(-c2ccc(O)cc2)oc2c(-c3c(O)cc(O)c4c(=O)cc(-c5ccc(O)cc5)oc34)c(O)cc(O)c12,5,0%,26%,-11%,17%,10%
O=C(Nc1cccnc1)c1cccc(-c2cc3ccccc3oc2=O)c1,20,11%,-14%,-7%,34%,11%
Cc1nc(-c2coc3cc(O)c(C)cc3c2=O)cs1,36,18µM*,466%,?,-27%,23µM*
CCCCn1nc2cc(C(=O)NCc3ccccc3OC)ccc2c1OCC,13,9%,-6%,-13%,-23%,11%
CC(=O)C1(O)CCC2C3CC(C)C4=CC(=O)C=CC4(C)C3(F)C(O)CC21C (stereo unspecified),-54*,?,2%,-28%,?,?
O=C(NCc1ccc(Cl)cc1)c1ccc2c(Cl)c3c(nc2c1)CCCC3,nt,nt,-17%,?,16µM*,nt
